# Laboratory results from PubChem BioAssay (NCI).
# Compounds without any hit were thinned out: in the full panel of roughly 83,000, 20% have a hit.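 Single-concentration screen, 48 h exposure, 96-well plates. Endpoint: percent growth. Below 10 = active.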 Unmarked numbers belong to inactive results. Active and inactive are the calls of the source.
# Legend:
# Experiment in all cases: NCI-60 one-dose screen, 48 h (100 = growth as untreated, 0 = no growth, -100 = all killed)
# Details in all cases: 10 µM
# [1] = system: RPMI-8226 leukemia
# [2] = system: OVCAR-8 ovarian
# [3] = system: OVCAR-5 ovarian
# [4] = system: OVCAR-4 ovarian
# [5] = system: SK-OV-3 ovarian
# [6] = system: IGROV1 ovarian
# [7] = system: OVCAR-3 ovarian
# [8] = system: HS 578T breast
# [9] = system: NCI/ADR-RES ovarian
# [10] = system: T-47D breast
# [11] = system: BT-549 breast
# [12] = system: MDA-MB-435 melanoma
# [13] = system: SW-620 colon
# [14] = system: MCF7 breast
# [15] = system: HCT-116 colon
# [16] = system: HCC-2998 colon
# [17] = system: KM12 colon
SMILES,growth [1],growth [2],growth [3] [%],growth [4],growth [5] [%],growth [6],growth [7],growth [8] [%],growth [9] [%],growth [10],growth [11],growth [12],growth [13],growth [14],growth [15],growth [16],growth [17]
CS(=O)(=O)Nc1ccc(Nc2c3ccccc3nc3cc([N+](=O)[O-])ccc23)cc1,0.427% (active),16.6%,67.7,46.8%,53.3,10.5%,-1.65% (active),60.3,87,-11% (active),32.5%,39.7%,7.02% (active),2.38% (active),4.91% (active),32.3%,–
Cc1cc2c(C)c3cc(C)c(N)cc3nc2cc1N,0.782% (active),-6.68% (active),12.3,-2.48% (active),13.3,-1.9% (active),14.9%,15.6,69.2,-2.32% (active),57.8%,12%,4.58% (active),-4.55% (active),-9.81% (active),28.3%,9.44% (active)
CCN1CCCC1CNC(=O)c1ncc(-c2ccc(C(F)(F)F)cc2)c(NC2CCCCCC2)n1 (centres undefined),58.9%,74%,101,78%,89.9,77%,79.5%,92.1,89.7,78.9%,99.2%,72.6%,96.2%,43.6%,54.9%,72.4%,75.3%
COc1ccc2c(c1)C(=O)c1c-2c(OCCN(C)C)nc2ccccc12,17.4%,14.3%,63,44.1%,61,-18.7% (active),30.4%,41,22.8,48.2%,85.4%,33.3%,-7.66% (active),6.19% (active),10.4%,44.9%,23.1%
COc1ccc(/C=C2/CN(C(=O)c3ccccc3F)C/C(=C\c3ccc(OC)cc3)C2=O)cc1,-19% (active),19%,106,61.3%,76.7,30.6%,26.9%,38.9,50.4,62.7%,37%,-46.2% (active),-42.3% (active),8.16% (active),-62.6% (active),-73.1% (active),–
COc1ccc(-c2nn(-c3cccc(NC(=O)Nc4ccccc4)c3)cc2-c2ccncc2)cc1Cl,-35.3% (active),0.341% (active),35.5,41.4%,80.5,33.3%,39.4%,31.9,22.4,30.9%,-40.9% (active),-66.5% (active),-19.7% (active),0.285% (active),5.36% (active),-71.1% (active),-16.2% (active)
COc1ccc(-c2cc(-c3ccc(N(C)C)cc3)c(C#N)c(N3CCCC3)n2)cc1,38.7%,83.3%,64.8,81.4%,72.7,64.9%,105%,103,61.8,67%,74.4%,90.4%,94.4%,103%,67.7%,83.6%,95.4%
CC1(C)N=C(N)N=C(N)N1c1ccc(CCc2ccccc2)c(Cl)c1,26.2%,16.8%,36.3,38%,36.3,28.1%,23.7%,69.3,104,30.3%,35.6%,16.2%,17.6%,13.4%,10.2%,15.3%,13.5%
CCN(CC)CCCC(C)Nc1nc(-c2ccc(OC)cc2)nc2cc(Cl)ccc12 (centres undefined),55.2%,76.1%,65.8,68.7%,91.4,44.3%,69.6%,70.4,71.3,60.2%,75.6%,35%,80.9%,44.6%,47.1%,54.1%,66.3%
CC12O[C@H](C[C@@H](OC(=O)c3ccccc3)[C@H]1O)n1c3ccccc3c3c4c(c5c6ccccc6n2c5c31)C(=O)NC4=O,54.6%,86.5%,59.3,84.5%,12.6,62%,103%,69.3,77.8,59.3%,84.8%,60.2%,60.2%,69.3%,70.1%,87.2%,19.3%
C#Cc1ccc(-n2c(/C=C/c3cc(OC)cc(OC)c3)nc3ncccc3c2=O)cc1,25.1%,66.8%,129,60.2%,68.1,91.9%,76.4%,88,77.1,71.8%,65.2%,79.1%,105%,68.5%,74.8%,94.2%,–
COc1ccc(-c2ccc(-c3ccc(C(=N)N)cn3)o2)cc1,28.3%,76.3%,76.9,61.4%,78.4,75.2%,97.1%,94.1,88.1,69.1%,86.3%,26.4%,80.4%,47.3%,45.9%,29.1%,–
S=C1SCC(c2ccccc2)S1 (centres undefined),102%,103%,106,93.8%,104,114%,121%,143,112,99.6%,109%,102%,111%,99.4%,107%,114%,117%
COc1ccc(-c2nn(-c3cccc(NC(=O)c4cc(C(F)(F)F)cc(C(F)(F)F)c4)c3)cc2-c2ccncc2)cc1Cl,47.7%,66.4%,87.4,76.4%,75.2,77.2%,54.1%,71.5,59.9,51.5%,87.3%,6.11% (active),79.2%,54.2%,57.6%,71.1%,48.8%
C#Cc1ccc(-n2c(/C=C/c3ccc(O)c(OC)c3)nc3ncccc3c2=O)cc1,83.5%,97.1%,108,80.8%,107,95.6%,100%,104,109,91.1%,95.5%,71.2%,102%,89.1%,97.4%,112%,–
Cc1ccc(C(=O)N2C/C(=C/c3ccc(F)cc3)C(=O)/C(=C/c3ccc(F)cc3)C2)cc1,-18% (active),91.4%,110,87.7%,92.5,102%,101%,107,82,81.9%,92.5%,84.5%,82.4%,37.7%,10.6%,108%,–
CCN(CC)CCC(CNc1c(C)cnc2cc(Cl)ccc12)c1ccc(Cl)cc1 (centres undefined),44%,61.8%,54.6,56.6%,81.7,46.4%,70.8%,70.1,59,59.6%,67.7%,-7.89% (active),51.2%,39.7%,23%,26.7%,79.8%
CC(=O)c1nc2ccccc2n1CCNC(N)=O,32%,85.1%,97.5,93.1%,91.5,88.9%,82.7%,68.9,101,67.8%,74.4%,-13.7% (active),57.6%,52.4%,37.2%,95.8%,–
